Screening results (PubChem BioAssay)
An excerpt weighted towards active compounds, which were near 0.86% of everything screened.
IDE cell activ = IDE (human) activation, cell-based; activation, % at 5.96 µM; HEK cells, FAbeta-B cleavage, fluorescence polarization; 0% vehicle, 100% cell-free pure enzyme wells; hit rate 0.073% among 340,000; P14735;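 active = activation above the mean of all tested compounds plus 3 SD, set per screening campaign, cut at about 17% in these data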
TLR9-MyD88 inh = blocks human TLR9 binding to MyD88. hit rate 0.21% among 340,000. Q9NR96+Q99836. CHO BLA complementation TLR9-MyD88, CCF4 FRET ratio. inhibition, % at 4.98 µM;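 active = inhibition above the mean over all tested compounds plus 3 SD, cut at about 21% in these data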;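 also: 0% = DMSO only wells and 100% = clavulanate BLA inhibitor control wells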
NOD2 RIPK2 PPI = inhibitors of human NOD2-RIPK2 interaction; O43353; CHO BLA complementation NOD2-RIPK2, CCF4 ratio; inhibition, % at 4.98 µM; hit rate 0.38% among 360,000; AID 624267; in the data active = inhibition above about 21%;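 also: 0% = vehicle only and 100% = reference blocker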
Target sequence (O43353 whole entry, looked up): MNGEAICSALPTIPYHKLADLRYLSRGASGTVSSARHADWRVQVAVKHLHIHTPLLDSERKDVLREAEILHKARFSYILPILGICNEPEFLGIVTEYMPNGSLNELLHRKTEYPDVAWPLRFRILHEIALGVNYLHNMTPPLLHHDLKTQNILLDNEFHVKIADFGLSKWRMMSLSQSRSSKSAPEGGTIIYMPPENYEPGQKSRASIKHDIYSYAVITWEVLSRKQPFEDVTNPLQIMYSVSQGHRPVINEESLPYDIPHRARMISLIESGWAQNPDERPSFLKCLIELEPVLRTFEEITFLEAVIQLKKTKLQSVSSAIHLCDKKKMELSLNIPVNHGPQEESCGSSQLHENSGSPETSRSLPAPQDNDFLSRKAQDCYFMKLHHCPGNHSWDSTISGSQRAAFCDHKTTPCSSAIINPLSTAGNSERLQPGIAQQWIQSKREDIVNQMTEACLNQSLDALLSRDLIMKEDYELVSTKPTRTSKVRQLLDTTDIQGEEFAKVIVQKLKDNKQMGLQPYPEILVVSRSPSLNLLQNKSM
IDE cell inh = inhibits human insulin-degrading enzyme in HEK cells; inhibition, % at 5.59 µM; hit rate 0.41% among 320,000; FAbetaB cleavage, fluorescence polarization;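 active = percent inhibition above the average of all tested compounds plus 3 SD, set per screening campaign, cut at about 16% in these data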;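 also: IDE supplied by intact live HEK cells; FP after avidin binding of uncleaved biotin substrate so inhibition keeps polarization high; 0% = DMSO wells and 100% = 60 µM reference IDE inhibitor Ii1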
TLR4-MyD88 BLA = TLR4-MyD88 interaction inhibition in cells; hit rate 0.18% among 200,000; HeLa CL3-4 TLR4/MyD88 BLA complementation, FRET ratio; inhibition, % at 8.4 µM; O00206+Q99836; AID 861; in the data active = inhibition above about 25%;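 also: 0% = vehicle and 100% = reference inhibitor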
NOD2-RIPK2 conf = NOD2-RIPK2 interaction inhibition confirmed; shares compounds with NOD2 RIPK2 PPI; CHO cells, NOD2-RIPK2 BLA complementation, CCF4 FRET; inhibition, % at 4.98 µM; hit rate 70% among 1,200; AID 624370;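 active = mean inhibition across replicates above a set limit taken from the earlier primary screen, cut at about 21% in these data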;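 also: 0% = DMSO-only wells and the high end = clavulanate BLA-blocked wells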
BLA counter = counter-screen for NOD2-RIPK2 interaction inhibitors: BLA reporter. hit rate 57% among 1,200. CHO BLA reporter, CCF4 FRET ratio, counterscreen. inhibition, % at 4.98 µM. shares compounds with NOD2 RIPK2 PPI. AID 624371;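 active = mean inhibition above the low-control mean inhibition plus three low-control SD, cut at about 11% in these data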;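 also: 0% = DMSO only wells and 100% = clavulanate high control wells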
Starred values were filed as active, the others as inactive; . = no result shown.

SMILES | IDE cell activ | TLR9-MyD88 inh | NOD2 RIPK2 PPI | IDE cell inh | TLR4-MyD88 BLA | NOD2-RIPK2 conf | BLA counter
CCCCCNC(=O)C(c1cc2ccccc2o1)n1c(=O)c(-c2ccccc2)nc2ccccc21 (stereo not drawn) | . | . | -13 | . | . | . | .
CC(C)N1CCC2(CC1)N=C(c1ccc3c(c1)OCO3)CC(c1cc(Cl)ccc1O)N2 (stereo not drawn) | -8 | 15 | 21* | 10 | 10 | 10 | 2
CC(C)c1nnc(NC(=O)c2nc(S(=O)(=O)Cc3ccc(F)cc3)ncc2Cl)s1 | 3 | 2 | 25* | 5 | . | 25* | 18*
CN(C)CCCN(C(=O)CCOc1ccccc1)c1nc2ccc(F)cc2s1 | -2 | 18 | 47* | . | 7 | 17 | 0
Cc1noc2ncnc(Sc3ccc(Cl)cc3)c12 | 5 | -7 | 0 | 5 | 16 | . | .
CCOC(=O)c1c(SCCN2CCCC2)n(-c2ccccc2)c(=S)n(-c2ccccc2)c1=O | 1 | 8 | 89* | . | . | 86* | 5
CC(=O)C1=C(O)C(=O)N(c2cccc(Br)c2)C1c1ccc(Br)cc1 (stereo not drawn) | -2 | -5 | 7 | -4 | . | . | .
Cc1ccc(C(=O)/C=C/c2cn(CC(O)CN3CCOCC3)c3ccccc23)cc1 (stereo not drawn) | 1 | 19 | 23* | 12 | 5 | 36* | 35*
O=C(CN1C(=O)c2ccccc2S1(=O)=O)NCCSCc1cccc(Cl)c1 | 2 | 4 | 29* | 2 | . | 2 | 0
O=C(NCc1ccccc1)c1nc(S(=O)(=O)Cc2ccccc2)ncc1Cl | -4 | 1 | 53* | 3 | . | 54* | 14*
CCOC(=O)c1c2ccc(OCC(=O)N/N=C/c3ccccc3C(F)(F)F)cc2n2ccccc12 | . | . | . | . | -1 | . | .
COC(=O)c1nn(-c2ccc(OC)cc2)c(=O)cc1O | 2 | 6 | 1 | -1 | -9 | . | .
COc1ccc(C)cc1Nc1ncnc2c1nnn2Cc1ccccc1Cl | . | 13 | -4 | . | . | . | .
COc1cccc(C2=NOC(C(=O)N3CCOCC3)C2)c1 (stereo not drawn) | 4 | 4 | -9 | 8 | 4 | . | .
O=C(NCCN1CCOCC1)c1ccccc1[N+](=O)[O-] | -1 | -7 | -16 | -1 | 6 | . | .
O=C(C1=C[C@@H](c2coc3ccccc3c2=O)C[C@@H](OCc2ccc(CO)cc2)O1)N1CCCCCCC1 | -1 | 1 | -7 | 6 | 3 | . | .
CCN(CC)c1ccc(/C=C2\SC(=O)N(C(C)C)C2=O)o1 | . | . | 56* | 8 | . | 12 | 10*
COCCn1c(-c2ccc(OC)cc2)nc2ccccc21 | 0 | 4 | -1 | 2 | -6 | . | .
CCOCCCNC(=O)c1ccc2c(c1)N=C(CC)c1cc(Br)ccc1S2 | 1 | -2 | 28* | 6 | 3 | 7 | 0
CS(=O)(=O)c1ccc(C(=O)OCc2nnc(-c3ccccc3)o2)cc1[N+](=O)[O-] | 7 | 20 | 21* | . | -6 | 55* | 6
Cc1ccc(S(=O)(=O)N2C(=O)C(C)SC2=Nc2ccccc2)cc1 (stereo not drawn) | -2 | 2 | 41* | 4 | -1 | -4 | -1
CC(C)N1C(=O)S/C(=C/c2ccc3c(c2)n(C)c(=O)n3C)C1=O | 4 | -4 | 2 | -2 | 2 | . | .
CN(C)S(=O)(=O)n1cnc(-c2ccccc2)c1-c1ccccc1 | 0 | -4 | 35* | 3 | -2 | 2 | -2
COc1ccc(Nc2nnc(SCC(=O)N3CC(=O)Nc4ccccc43)s2)cc1 | -3 | -1 | 27* | -1 | 3 | 3 | -8
COc1ccc(NC(=O)C(c2ccc(C(F)(F)F)cc2)n2c(=O)c(-c3cc4ccccc4[nH]3)nc3ccccc32)cc1 (stereo not drawn) | . | . | 41* | . | . | 38* | 64*
COC(=O)C(NS(=O)(=O)c1ccc(C)cc1)c1ccccc1 (stereo not drawn) | -2 | 8 | -4 | -2 | -3 | . | .
Cc1ccc(/C=N/NC(=O)Cc2ccc(Cl)cc2)c(O)c1 | 3 | 2 | -7 | . | . | . | .
CS(=O)(=O)c1ccc(C(=O)OCC(=O)N2CCN(CCC3CCCCC3)CC2)cc1[N+](=O)[O-] | . | . | 55* | . | . | 58* | 9
COc1ccc(COc2cc(-c3cccc(OC)c3)nc3ccc(N)cc23)cc1 | 5 | 4 | 31* | 5 | -5 | 11 | 15*
